# Source: PubChem BioAssay (NCATS)
# Where “and” joins values, the source holds several entries; their conditions need not be identical. Equal entries are not always repeated. Results filed as inconclusive are left out. Where a call stands in place of a potency, no number is given. Calls of active or inactive are those of the source. Unless noted, calls follow the shape of the dose curve; as a rule, active = well fitted curve in the direction sought with a large enough effect; inconclusive = small, poorly fitted or top-dose-only effect, or another doubt; inactive = no such curve, though single readings can be large; an effect the other way counts as inactive or inconclusive.
# Assays:
# [1] = Cellular Toxicity (caspase-3) SHSY5Y (AID 657);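 also: cells exposed to compound for 16 hours at 37 °C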; also: potency is read from the fitted curve at half-maximal effect
# Summary of the method: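 Readout: caspase-cleaved peptide-aminoluciferin substrate driving luciferase light in SH-SY5Y neuroblastoma cells after 16 h treatment. Response normalized to DMSO and 10 uM staurosporine controls.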
# [2] = Cellular Toxicity (caspase-3) SK-N-SH (AID 661);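 also: cells exposed to compound for 16 hours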
# Summary of the method: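 Caspase 3/7 activation was read by luminogenic substrate cleavage after 16 hour treatment of SK-N-SH cells. Signal was scaled between DMSO and 10 uM staurosporine, and concentration-response data were fitted with the Hill equation for AC50.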
# [3] = biological target: Cytochrome P450 3A4 (Homo sapiens) (UniProt P08684); assay: qHTS Assay for Inhibitors and Substrates of Cytochrome P450 3A4 (AID 884); also: nearly all actives have a fitted effect of over 50% in size; also: potency is read from the fitted curve at half-maximal effect
# Summary of the method: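 Luminescent readout of luciferin produced by CYP3A4 (20 nM) dealkylation of Luciferin-PPXE, 25 uM (its KM). NADPH-driven reaction ran 60 min at RT after 10 min compound preincubation; data scaled to 57 uM ketoconazole as 100% inhibition.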
# [4] = Cell Viability - LYMP2-001 (AID 921); also: nearly all actives have a fitted effect of over 70% in size; also: potency is read from the fitted curve at half-maximal effect
# Summary of the method: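 A lymphoblastoid cell line of human origin was treated with library compounds across a concentration series for 24 hours, and viable cell number was estimated from ATP-driven luciferase light output. Hill modeling gave AC50.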
# [5] = Cell Viability - LYMP1-003 - Assay at 40 hr (AID 964); also: nearly all actives have a fitted effect of over 60% in size; also: potency is read from the fitted curve at half-maximal effect
# Summary of the method: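 Viability is taken as cellular ATP, read by CellTiter-Glo luminescence after 40 h of compound exposure at 37 C. Cells: human lymphoblastoid line LYMP1-003 at 2500/well; AC50 values derived by Hill-equation fitting of concentration-response data.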
# [6] = Cell Viability - LYMP2-005 (AID 967); also: potency is read from the fitted curve at half-maximal effect
# Summary of the method: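 Luciferase-based ATP quantitation served as the viability measure in human lymphoblastoid LYMP2-005 cells exposed to test compounds for 24 h at 37 C in complete culture medium. Potency (AC50) was obtained by fitting concentration-response curves with the Hill equation.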
# [7] = Cell Viability - LYMP2-009 (AID 968); also: nearly all actives have a fitted effect of over 55% in size; also: potency is read from the fitted curve at half-maximal effect
# [8] = Cell Viability - LYMP2-011 (AID 969); also: nearly all actives have a fitted effect of over 60% in size; also: potency is read from the fitted curve at half-maximal effect
# Summary of the method: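 Cytotoxicity qHTS with ATP content as read-out: lymphoblastoid cells (2500/well) exposed to compound for 24 h at 37 C, then luciferase luminescence measured. Concentration-response data fitted with the standard Hill equation to give AC50.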
# [9] = Cell Viability - LYMP2-013 (AID 970); also: nearly all actives have a fitted effect of over 55% in size; also: potency is read from the fitted curve at half-maximal effect
# Summary of the method: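 qHTS cytotoxicity: ATP-dependent luminescence (CellTiter-Glo, 30 min room temperature) read after 24 h compound exposure at 37 C of 2500 LYMP2-013 lymphoblastoid cells per well. Concentration-response fitted with Hill equation to give AC50.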
# [10] = Cell Viability - LYMP2-017 (AID 972); also: nearly all actives have a fitted effect of over 55% in size; also: potency is read from the fitted curve at half-maximal effect
# Summary of the method: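 CellTiter-Glo luminescence (cellular ATP, 30 min RT) measured cytotoxicity after 24 hr compound treatment at 37 C. Cells were a human lymphoblastoid line, LYMP2-017, plated at 2500/well and incubated 5 hr first; concentration-response fitted with Hill equation for AC50.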
# [11] = Cell Viability - LYMP2-021 (AID 974); also: nearly all actives have a fitted effect of over 55% in size; also: potency is read from the fitted curve at half-maximal effect
# Summary of the method: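 AC50 values come from Hill-equation fits to CellTiter-Glo luminescence (ATP content), read after 24 hour compound exposure at 37 C of 2500 LYMP2-021 lymphoblastoid cells/well; tetraoctylammonium bromide as positive control.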
# [12] = Cell Viability - LYMP2-023 (AID 975); also: nearly all actives have a fitted effect of over 55% in size; also: potency is read from the fitted curve at half-maximal effect
# Summary of the method: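 Intracellular ATP, read by CellTiter-Glo luminescence, reports viability after 24 hr compound exposure at 37 C. 2500 lymphoblastoid cells/well (LYMP2-023) seeded 5 hr beforehand; Hill fits give AC50; positive control tetraoctylammonium bromide.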
# [13] = Cell Viability - LYMP2-002 (AID 977); also: potency is read from the fitted curve at half-maximal effect
# Summary of the method: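 In this qHTS viability screen, 2500 human lymphoblastoid cells per well receive compound for 24 hr at 37 C, and luciferase-based ATP luminescence gives the viability signal. Tetraoctylammonium bromide serves as positive control.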
# [14] = Cell Viability - LYMP2-006 (AID 978); also: nearly all actives have a fitted effect of over 60% in size; also: potency is read from the fitted curve at half-maximal effect
# Summary of the method: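 In this cytotoxicity screen, the human lymphoblastoid line grew in complete medium with test compounds for 24 hr at 37 C. Cellular ATP served as the viability signal.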
# [15] = Cell Viability - LYMP1-002 - Assay at 40 hr (AID 994); also: nearly all actives have a fitted effect of over 60% in size; also: potency is read from the fitted curve at half-maximal effect
# Summary of the method: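 Cytotoxicity was read as loss of cellular ATP (CellTiter-Glo luminescence) after 40 hr compound exposure at 37 C of 2500 LYMP1-002 lymphoblastoid cells per well. Concentration-response data were fitted with the standard Hill equation to give AC50.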
# [16] = biological target: Voltage-gated inwardly rectifying potassium channel KCNH2 (Homo sapiens) (UniProt Q12809); assay: qHTS Assay for Small Molecule Inhibitors of the Human hERG Channel Activity (AID 588834);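 also: lower thallium flux fluorescence means stronger hERG block; nearly all actives have a fitted effect of over 50% in size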; also: potency is read from the fitted curve at half-maximal effect
# Summary of the method: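 Homogeneous FluxOR thallium flux assay using hERG-expressing U2OS cells (BacMam). Compound treatment about 10 minutes preceded stimulation; reduced fluorescence taken as channel block.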
# [17] = qHTS assay for small molecule disruptors of the mitochondrial membrane potential - 5 hr assay (AID 651755; calls by dose curve; also: nearly all actives have a fitted effect of over 40% in size; also: potency is read from the fitted curve at half-maximal effect)
# Summary of the method: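 Seed HepG2 overnight, add compound, incubate 5 hr at 37C and 5% CO2, stain 30 min with Mito-MPS, then measure monomer (490/535 nm) and aggregate (540/590 nm) fluorescence.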
# [18] = qHTS assay for small molecule agonists of the antioxidant response element (ARE) signaling pathway measured by Nrf2-dependant transcriptional activity (AID 720636; active = well fitted curve in the direction sought with a large enough effect in the repeat runs; an effect the other way counts as inactive or inconclusive; also: potency is read from the fitted curve at half-maximal effect)
# Summary of the method: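 Attachment 6 hr at 37 C, then compound versus DMSO vehicle for 16 hr in ARE-luc HepG2 cells (1% dialyzed FBS); luminescence recorded 30 min after ONE-Glo addition at room temperature.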
# [19] = Cell Viability - LYMP1-002 - Assay at 16 hr (AID 948); also: potency is read from the fitted curve at half-maximal effect
# Summary of the method: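 In this qHTS, lymphoblastoid LYMP1-002 cells (human) receive compounds for 16 hr at 37 C. Viability is taken from CellTiter-Glo ATP luminescence, and AC50 derives from standard Hill fits.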
# [20] = Cell Viability - LYMP1-002 - Assay at 24 hr (AID 993); also: potency is read from the fitted curve at half-maximal effect
# Summary of the method: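 qHTS cytotoxicity at 24 h: CellTiter-Glo ATP luminescence in lymphoblastoid line LYMP1-002 incubated with compound at 37 °C. Concentration-response modeled with the Hill equation for AC50; tetraoctylammonium bromide served as positive control.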
# Sequence of Cytochrome P450 3A4 (Homo sapiens) (P08684 whole entry, looked up): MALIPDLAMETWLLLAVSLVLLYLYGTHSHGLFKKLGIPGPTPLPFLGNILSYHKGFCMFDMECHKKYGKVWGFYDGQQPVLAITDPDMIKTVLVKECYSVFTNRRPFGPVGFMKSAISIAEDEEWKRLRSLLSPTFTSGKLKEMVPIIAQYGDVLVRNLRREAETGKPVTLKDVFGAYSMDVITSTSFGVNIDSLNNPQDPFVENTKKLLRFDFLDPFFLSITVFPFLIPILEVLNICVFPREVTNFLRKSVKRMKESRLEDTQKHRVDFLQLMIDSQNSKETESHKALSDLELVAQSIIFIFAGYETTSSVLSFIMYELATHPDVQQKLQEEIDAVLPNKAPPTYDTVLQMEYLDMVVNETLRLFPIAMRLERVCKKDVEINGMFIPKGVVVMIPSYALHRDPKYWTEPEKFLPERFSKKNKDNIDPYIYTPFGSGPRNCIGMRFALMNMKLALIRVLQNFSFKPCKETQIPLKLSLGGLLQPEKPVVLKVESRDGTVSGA
# Sequence of Voltage-gated inwardly rectifying potassium channel KCNH2 (Homo sapiens) (Q12809 whole entry, looked up): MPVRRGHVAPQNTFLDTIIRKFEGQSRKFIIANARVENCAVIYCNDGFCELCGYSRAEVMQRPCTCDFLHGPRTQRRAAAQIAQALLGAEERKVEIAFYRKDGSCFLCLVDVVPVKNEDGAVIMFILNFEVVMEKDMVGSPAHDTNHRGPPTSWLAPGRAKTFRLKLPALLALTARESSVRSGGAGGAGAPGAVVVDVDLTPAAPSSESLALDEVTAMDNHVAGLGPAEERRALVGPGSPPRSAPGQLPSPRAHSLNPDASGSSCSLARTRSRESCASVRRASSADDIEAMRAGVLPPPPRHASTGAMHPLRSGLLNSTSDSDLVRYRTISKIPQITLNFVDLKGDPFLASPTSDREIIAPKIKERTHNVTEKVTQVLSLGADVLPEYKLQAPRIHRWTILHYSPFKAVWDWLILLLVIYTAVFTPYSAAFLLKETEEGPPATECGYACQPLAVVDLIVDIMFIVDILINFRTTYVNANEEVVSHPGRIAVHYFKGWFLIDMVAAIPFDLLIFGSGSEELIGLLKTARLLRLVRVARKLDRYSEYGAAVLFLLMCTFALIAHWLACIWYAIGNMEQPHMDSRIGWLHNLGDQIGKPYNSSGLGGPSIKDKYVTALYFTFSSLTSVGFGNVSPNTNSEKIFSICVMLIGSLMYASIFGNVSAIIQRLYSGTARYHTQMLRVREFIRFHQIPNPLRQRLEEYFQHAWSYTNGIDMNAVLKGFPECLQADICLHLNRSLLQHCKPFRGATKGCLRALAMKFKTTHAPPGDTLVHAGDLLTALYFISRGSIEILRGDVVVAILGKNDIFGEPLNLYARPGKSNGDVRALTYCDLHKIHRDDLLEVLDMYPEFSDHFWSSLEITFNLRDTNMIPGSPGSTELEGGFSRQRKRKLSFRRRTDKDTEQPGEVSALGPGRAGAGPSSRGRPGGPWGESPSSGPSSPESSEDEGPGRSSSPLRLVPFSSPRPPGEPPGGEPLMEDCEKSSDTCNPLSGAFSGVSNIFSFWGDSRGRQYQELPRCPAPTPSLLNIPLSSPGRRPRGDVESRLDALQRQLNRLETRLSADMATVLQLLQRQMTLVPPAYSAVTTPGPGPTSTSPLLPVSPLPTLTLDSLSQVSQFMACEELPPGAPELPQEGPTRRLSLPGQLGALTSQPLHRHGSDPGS
SMILES,Potency [1],outcome [2],Potency [3],Potency [4],Potency [5],Potency [6],Potency [7],Potency [8],Potency [9],Potency [10],Potency [11],Potency [12],Potency [13],Potency [14],Potency [15],Potency [16],Potency [17],Potency [18],Potency [19],Potency [20]
Clc1ccc(C(c2ccc(Cl)cc2)C(Cl)Cl)cc1,50.1 µM (active),inactive,inactive,inactive,79.4 µM (active),inactive,inactive,inactive,inactive,inactive,inactive,inactive,inactive,inactive,50.1 µM (active),22.4 µM (active),66.8 µM (active),inactive,,
COP(=O)(OC)O/C(=C\Cl)c1cc(Cl)c(Cl)cc1Cl,,inactive,inactive,inactive,inactive,,inactive,inactive,,,,inactive,inactive,inactive,inactive,inactive,,,inactive,inactive
O=C(O)C1C(C(=O)O)C2(Cl)C(Cl)=C(Cl)C1(Cl)C2(Cl)Cl (stereo not given),inactive,inactive,inactive,inactive,inactive,inactive,inactive,inactive,inactive,inactive,inactive,inactive,inactive,inactive,inactive,inactive,inactive,inactive,inactive,inactive
O=C(CCl)c1ccccc1,inactive,inactive,inactive,7.94 µM (active),,10 µM (active),10 µM (active),12.6 µM (active),15.8 µM (active),10 µM (active),10 µM (active),12.6 µM (active),12.6 µM (active),12.6 µM (active),inactive,inactive,inactive,inactive,79.4 µM (active),
ClC1=C(Cl)C2(Cl)C3C(Cl)C(Cl)CC3C1(Cl)C2(Cl)Cl (stereo not given),,,15.8 µM (active),inactive,,inactive,inactive,inactive,inactive,,inactive,,,,,35.5 µM (active),inactive,inactive,,inactive
C[C@@H]1CC[C@@]2(OC1)O[C@H]1[C@@H](O)[C@H]3[C@@H]4CC[C@H]5C[C@@H](O[C@@H]6O[C@H](CO)[C@H](O[C@@H]7O[C@H](CO)[C@@H](O)[C@H](O[C@@H]8OC[C@@H](O)[C@H](O)[C@H]8O)[C@H]7O[C@@H]7O[C@H](CO)[C@@H](O)[C@H](O[C@@H]8O[C@H](CO)[C@@H](O)[C@H](O)[C@H]8O)[C@H]7O)[C@H](O)[C@H]6O)[C@H](O)C[C@]5(C)[C@H]4CC[C@]3(C)[C@H]1[C@@H]2C,inactive,inactive,inactive,10 µM (active),7.94 µM (active),15.8 µM (active),12.6 µM (active),20 µM (active),20 µM (active),25.1 µM (active),15.8 µM (active),25.1 µM (active),25.1 µM (active),20 µM (active),7.94 µM (active),25.1 µM (active),26.6 µM (active),inactive,10 µM (active),7.94 µM (active)
CC(C)CC(C)Nc1ccc(Nc2ccccc2)cc1 (stereo not given),inactive,inactive,,15.8 µM (active),31.6 µM (active),31.6 µM (active),,50.1 µM (active),50.1 µM (active),50.1 µM (active),50.1 µM (active),50.1 µM (active),39.8 µM (active),39.8 µM (active),31.6 µM (active),20 µM (active),,,50.1 µM (active),39.8 µM (active)
CC(=O)[O-].CC(=O)[O-].O.O.[Cd+2],inactive,inactive,,,,31.6 µM (active),,,,inactive,50.1 µM (active),inactive,,,inactive,,inactive,841 nM (active),inactive,inactive
OC(c1ccc(Cl)cc1)(c1ccc(Cl)cc1)C(Cl)(Cl)Cl,inactive,,inactive,inactive,inactive,inactive,inactive,inactive,inactive,inactive,inactive,inactive,inactive,inactive,inactive,39.8 µM (active),inactive,inactive,inactive,inactive
O=[N+]([O-])c1ccccc1Cl,,,,,,,,,,,,,,,,,,inactive,,
Cc1ccc2ccccc2c1C,,,,,,,,,,,,,,,,,,inactive,,
N#CC(Cl)Cl,inactive,,,10 µM (active),inactive,inactive,15.8 µM (active),20 µM (active),20 µM (active),39.8 µM (active),25.1 µM (active),25.1 µM (active),12.6 µM (active),12.6 µM (active),inactive,inactive,inactive,,inactive,inactive
Nc1ccccc1C(=O)OCCc1ccccc1,inactive,inactive,,inactive,inactive,inactive,inactive,inactive,inactive,inactive,inactive,inactive,inactive,inactive,inactive,,inactive,,inactive,inactive
O=[N+]([O-])C(Br)Br,inactive,inactive,inactive,7.94 µM (active),inactive,25.1 µM (active),12.6 µM (active),12.6 µM (active),12.6 µM (active),7.94 µM (active),10 µM (active),12.6 µM (active),10 µM (active),20 µM (active),inactive,50.1 µM (active),inactive,,inactive,inactive
CN(C)c1ccc(N=O)cc1,inactive,inactive,inactive,0.631 µM (active),3.98 µM (active),0.794 µM (active),1 µM (active),2 µM (active),1.58 µM (active),1 µM (active),0.794 µM (active),1.26 µM (active),2.51 µM (active),2 µM (active),6.31 µM (active),inactive,,26600 nM (active),7.94 µM (active),3.98 µM (active)
C(=NC1CCCCC1)=NC1CCCCC1,inactive,inactive,inactive,,inactive,inactive,,,,,,,,,inactive,,inactive,inactive,inactive,inactive
[Cd+2].[Cl-].[Cl-],inactive,inactive,,,15.8 µM (active),,,,,,,,,,,,inactive,841 nM (active),,
[CH3][Hg][Cl],,inactive,inactive,1.58 µM (active),50.1 µM (active),,5.01 µM (active),3.98 µM (active),3.98 µM (active),3.16 µM (active),3.16 µM (active),5.01 µM (active),7.94 µM (active),5.01 µM (active),,25.1 µM (active),66.8 µM (active),,39.8 µM (active),39.8 µM (active)
Cc1ccc(O)cc1C,,,,,,,,,,,,,,,,,,inactive,,
c1ccc2cc3c(cc2c1)-c1cccc2cccc-3c12,inactive,inactive,inactive,inactive,inactive,inactive,inactive,inactive,inactive,inactive,inactive,inactive,inactive,inactive,inactive,inactive,6.68 µM (active),9.44 µM (active) and 8.63 µM (active),inactive,inactive
Oc1c(Br)c(Br)c(Br)c(Br)c1Br,inactive,inactive,inactive,inactive,inactive,inactive,inactive,inactive,inactive,inactive,inactive,inactive,inactive,inactive,inactive,inactive,33.5 µM (active),inactive,inactive,inactive
C#CCO,inactive,inactive,inactive,inactive,inactive,inactive,inactive,inactive,inactive,inactive,inactive,inactive,inactive,inactive,inactive,inactive,,inactive,inactive,inactive
N#CSCSC#N,,,inactive,5.01 µM (active),39.8 µM (active),5.01 µM (active),5.01 µM (active),6.31 µM (active),6.31 µM (active),5.01 µM (active),5.01 µM (active),6.31 µM (active),10 µM (active),12.6 µM (active),31.6 µM (active),31.6 µM (active),inactive,inactive,31.6 µM (active),12.6 µM (active)
FC(F)(F)c1ccc(Cl)cc1,inactive,inactive,inactive,inactive,inactive,inactive,inactive,inactive,inactive,inactive,inactive,inactive,inactive,inactive,inactive,inactive,inactive,inactive,inactive,inactive
O=[N+]([O-])OC1CO[C@H]2C(O[N+](=O)[O-])COC12 (stereo not given in full),,,inactive,,,,,,,,,,,,,,,,,
